Bioassay records from PubChem.
FMDV inh – blocks foot and mouth disease virus | FMDV antiviral cell-based qHTS | Potency, µM (highest dose often 57.9 µM), for the others: top-dose activity change, negative = inhibition, actives largely listed as inhibitors | actives 1.2% (n = 410,000); calls by dose curve; tested in HEK293T cells; further: read-out not given here; potency means the concentration at half of the fitted maximal effect; nearly all actives have a fitted effect of over 45% in size
AmpC detergent – AmpC beta-lactamase inhibition with detergent present; AmpC hydrolysis of nitrocefin, absorbance 480 nm, 0.01% Triton; Potency, µM (doses to about 114 µM), for the others: top-dose activity change, negative = inhibition, usual class: inhibitors; actives 0.041% (n = 370,000); AID 485294; P00811;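 further: potency means the concentration at half of the fitted maximal effect; 0% = no-compound wells and -100% = no-enzyme wells; nearly all actives have a fitted effect of over 25% in size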
Target sequence (P00811 whole entry, looked up): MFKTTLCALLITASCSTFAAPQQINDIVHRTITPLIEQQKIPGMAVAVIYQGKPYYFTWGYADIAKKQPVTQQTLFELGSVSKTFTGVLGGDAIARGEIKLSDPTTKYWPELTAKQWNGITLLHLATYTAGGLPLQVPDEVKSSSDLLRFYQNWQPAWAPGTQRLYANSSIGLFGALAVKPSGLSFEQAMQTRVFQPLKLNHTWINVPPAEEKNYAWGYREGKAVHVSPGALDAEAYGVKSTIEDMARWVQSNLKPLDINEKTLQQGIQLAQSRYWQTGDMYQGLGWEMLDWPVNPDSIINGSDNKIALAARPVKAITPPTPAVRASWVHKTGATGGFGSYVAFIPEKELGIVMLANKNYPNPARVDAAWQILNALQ
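20 mM phosphate pH 7.0 + 0.01% (detergent screen) or 0.0001% Triton X-100; 5.3 nM AmpC reagent; cpd preinc 15 min RT; nitrocefin (800 uM stock) to start; A480 q20 s × 4 min; Activity was normalised to no-enzyme and no-compound control wells.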
AmpC no deterg – AmpC beta-lactamase inhibition without detergent | P00811 | AmpC nitrocefin hydrolysis, absorbance 480 nm, 0.0001% Triton | Potency, µM (doses to about 57.1 µM), for inactives: at the top dose activity change, negative = inhibition, most hits filed as inhibitors | actives 0.52% (n = 330,000);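 further: potency means the concentration at half of the fitted maximal effect; plate controls were no compound for no effect and no enzyme for full effect; nearly all actives have a fitted effect of over 20% in size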
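20 mM phosphate pH 7.0 + 0.01% (detergent screen) or 0.0001% Triton X-100; 5.3 nM AmpC reagent; cpd preinc 15 min RT; nitrocefin (800 uM stock) to start; A480 q20 s × 4 min; Activity was normalised to no-enzyme and no-compound control wells.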
HCMV antiviral – blocks human cytomegalovirus replication; HFF cells, HCMV-luciferase reporter, 72 h; stronger effect = lower value; activity change, negative = inhibition, % at 57.5 µM; actives 4.5% (n = 410,000); in the data active means activity change below about -60%; inconclusive means no clear call, values can overlap the other calls; inactive means above about -39%
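Steps: HFFs plated, 16 h 37C; compounds added; HCMV-luciferase added to MOI 1 PFU/cell; 72 h 37C; OneGlo reagent, 5 min room temperature; luminescence read, normalized to controls.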
HCV inhibitor – blocks hepatitis C virus; Potency, µM (doses to about 41.8 µM), for the others: at the highest dose activity change, negative = inhibition, usual class: inhibitors; actives 3.4% (n = 340,000); AID 651820; Huh7.5.1 HCVcc-Cre infection, luciferase reporter, 44 h; further: potency means the concentration at half of the fitted maximal effect
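Infectious HCVcc-Cre (~0.5 moi) was added to cells just after compound, with cells seeded 4 h earlier at 1,000 per well. Luciferase activity after 44 h culture reported infection; substrate was incubated 15 min at room temperature before reading.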
The depositor's hits bear a star; [ ] = another dose, or the depositor's remark. Shown are actives, neighbours in structure and some others; about 7.3% of the full set was active somewhere. Unless noted, the call rests on the fitted dose curve; in most records, active means well fitted curve in the direction sought with a large enough effect; inconclusive means small, poorly fitted or top-dose-only effect, or another doubt; inactive means no such curve, though single readings can be large; an effect the other way counts as inactive or inconclusive. Unless noted, on the % scale 0 is the no-effect control and ±100 the full control effect.

What do the screens show for `CN(c1ccccc1C(=O)O)S(C)(=O)=O`?
FMDV inh: -2.2%; AmpC detergent: -10.1%; AmpC no deterg: -1.4%; HCMV antiviral: -0.9; HCV inhibitor: 7.0%

What do the screens show for `CC(C)NC(=O)c1ccc(COc2cc(Cl)ccc2Cl)o1`?
FMDV inh: -7.4%; AmpC detergent: 1.8%; AmpC no deterg: 45.3%; HCMV antiviral: 8.6; HCV inhibitor: 11.2µM*

What do the screens show for `CC(Oc1ccccc1)C(=O)OCc1cc(=O)n2nc(C(C)C)sc2n1` (centres undefined)?
FMDV inh: -17.4%; AmpC detergent: -10.4%; HCMV antiviral: -9.7

Results for O=C(COC(=O)/C=C/c1ccc(Cl)cc1Cl)Nc1cccc(S(=O)(=O)NC2=NCCC2)c1 ?
FMDV inh: -0.1%; HCMV antiviral: -69.5*

Results for CCCn1c2c(c(O)c(C(=O)Nc3ccccn3)c1=O)CCCC2 ?
AmpC detergent: inconclusive; AmpC no deterg: -15.1%

What do the screens show for `O=C1Nc2cc(C(=O)NCCCN3CCOCC3)ccc2S/C1=C/c1ccccc1F`?
FMDV inh: inconclusive; AmpC detergent: 4.6%; AmpC no deterg: 185.8%; HCMV antiviral: -27.7; HCV inhibitor: 8.91µM*

Results for CCN(CC)C1=N/C(=C\c2ccc(OC)cc2)C(=O)N1c1ccccc1 ?
FMDV inh: inconclusive; AmpC detergent: -11.0%; AmpC no deterg: -22.0%; HCMV antiviral: -73.8*; HCV inhibitor: inconclusive

Results for CCc1ccc(N(C(C)=O)C2C=CS(=O)(=O)C2)cc1 (centres undefined) ?
FMDV inh: 0.0%; AmpC detergent: 2.9%; AmpC no deterg: 0.159µM*; HCMV antiviral: 18.1; HCV inhibitor: inconclusive

Results for CCSC1=N/C(=C\c2ccccc2)C(=O)N1c1ccc(OC)cc1 ?
FMDV inh: -21.3%; AmpC detergent: -10.3%; AmpC no deterg: -28.2%; HCMV antiviral: inconclusive; HCV inhibitor: 10µM*

What do the screens show for `Cc1cc(CSc2ccccc2)ccc1NC(=O)c1ccc(Cl)c([N+](=O)[O-])c1`?
FMDV inh: -26.7%; AmpC detergent: -6.9%; AmpC no deterg: -26.7%; HCMV antiviral: inconclusive; HCV inhibitor: 7.94µM*

Results for COc1cc(OC)c(NC(=O)Nc2sc3nc4n(c(=O)c3c2C)CCC(C)CC4)cc1Cl (centres undefined) ?
FMDV inh: inconclusive; AmpC detergent: 23.5%; HCMV antiviral: 4.5

How did Cc1cc(F)ccc1S(=O)(=O)N1CCCOC1CNC(=O)C(=O)NCCc1c[nH]c2ccccc12 (centres undefined) do in these assays?
FMDV inh: 31.6µM*; AmpC detergent: 3.0%; AmpC no deterg: -27.7%; HCMV antiviral: -35.5; HCV inhibitor: 11.2µM*

What do the screens show for `Nc1nc(=S)c2ncn(C3OC(CO)C(O)C3O)c2[nH]1` (centres undefined)?
FMDV inh: -5.5%; AmpC detergent: 2.8%; AmpC no deterg: -26.5%; HCMV antiviral: -10.5; HCV inhibitor: -24.1%

How did CC1=C(C(=O)Nc2ccccc2C)C(c2ccncc2)n2nc(SCc3ccccc3)nc2N1 (centres undefined) do in these assays?
FMDV inh: -11.4%; AmpC detergent: 6.5%; HCMV antiviral: 4.1

What do the screens show for `Cn1c(N)c(C(=O)COC(=O)/C=C/c2cccc(Cl)c2)c(=O)n(C)c1=O`?
FMDV inh: -5.3%; AmpC no deterg: 31.9%; HCMV antiviral: -29.4; HCV inhibitor: 9.5%

What do the screens show for `CCN(CC)c1ccc(N=Cc2ccc([N+](=O)[O-])o2)cc1`?
FMDV inh: -9.4%; AmpC detergent: -11.5%; AmpC no deterg: -39.6%; HCMV antiviral: -8.8; HCV inhibitor: 12.6µM*

How did CCS(=O)(=O)c1ccc2oc(SCC(=O)NCCc3ccc(F)cc3)nc2c1 do in these assays?
FMDV inh: inconclusive; AmpC detergent: 1.5%; AmpC no deterg: -10.1%[2.29 µM]; HCMV antiviral: inconclusive; HCV inhibitor: -22.6%

How did Cc1ccc(S(=O)(=O)c2c(O)cc(C)c(NS(=O)(=O)c3ccc(Br)cc3)c2C)cc1 do in these assays?
FMDV inh: 31.4%; AmpC detergent: -5.6%; HCMV antiviral: -5.2

What do the screens show for `Cc1cccc(C)c1-n1nnnc1C(c1ccnc2ccccc12)N1CCOCC1` (centres undefined)?
FMDV inh: -22.1%; HCMV antiviral: -8.6

What do the screens show for `N#CC1C(=O)c2ccccc2C1c1ccccc1` (centres undefined)?
FMDV inh: -22.7%; HCMV antiviral: 68.8; HCV inhibitor: 41.3%

Results for Cc1ccc(NS(=O)(=O)c2ccc(N3C(=O)CCC3=O)cc2)cc1 ?
FMDV inh: 9.0%; AmpC detergent: -5.5%; AmpC no deterg: -18.5%; HCMV antiviral: -84.3*; HCV inhibitor: 21.5%

What do the screens show for `CCOc1ccc(CCNC(=O)COC(=O)Cn2nc(C)c([N+](=O)[O-])c2C)cc1OCC`?
FMDV inh: 1.1%; AmpC detergent: inconclusive; AmpC no deterg: inconclusive; HCMV antiviral: -30.4; HCV inhibitor: -1.8%[8.37 µM]

How did Cn1c(COc2ccccc2)nnc1SCCSc1nnc(COc2ccccc2)n1C do in these assays?
FMDV inh: -18.2%; AmpC detergent: inconclusive; AmpC no deterg: -12.3%; HCMV antiviral: -64.5*; HCV inhibitor: inconclusive

What do the screens show for `Cc1ncc(N=Nc2ccccc2)c(-c2ccccc2)n1`?
FMDV inh: -25.2%; AmpC detergent: -12.3%; AmpC no deterg: -2.9%; HCMV antiviral: -3.7; HCV inhibitor: 10µM*

How did CC1=C(C(=O)Nc2ccccc2C)C(c2cccs2)n2nc(SCc3ccccc3)nc2N1 (centres undefined) do in these assays?
FMDV inh: -25.3%; AmpC detergent: 6.7%; HCMV antiviral: -64.7*

Results for Cc1ccc(C)n1C1C(=O)N(C)c2ccc(Cl)cc21 (centres undefined) ?
HCMV antiviral: 19.2

How did CN1/C(=C\P(=O)(N(C)C)N(C)C)C(C)(C)c2ccccc21 do in these assays?
FMDV inh: inconclusive; AmpC detergent: -4.0%; AmpC no deterg: 27.0%; HCMV antiviral: -93.0*; HCV inhibitor: 3.9%

What do the screens show for `Cc1ccc[n+](CC(=O)/C=C2\N(C)c3ccccc3C2(C)C)c1`?
FMDV inh: inconclusive; AmpC detergent: -1.0%; AmpC no deterg: -15.5%; HCMV antiviral: -97.5*; HCV inhibitor: -4.3%

What do the screens show for `COC(=O)C(Cc1c[nH]c2ccccc12)NC(=O)C1CC1` (centres undefined)?
FMDV inh: 8.7%; AmpC detergent: 2.2%; AmpC no deterg: -11.3%; HCMV antiviral: -31.2; HCV inhibitor: 4.8%

What do the screens show for `CC(Oc1ccc(Br)cc1)C(=O)Nc1nc(-c2ccccn2)cs1` (centres undefined)?
FMDV inh: 39.8µM*; AmpC detergent: 6.6%; AmpC no deterg: 272.6%; HCMV antiviral: -87.5*; HCV inhibitor: 11.2µM*
